High-throughput results (PubChem BioAssay)
Only some compounds are listed: those with a hit (about 0.4% of all), similar ones and a draw of the others.
FMDV FLuc – Primary qHTS Assay for Foot and Mouth Disease Virus Antivirals against NCGC Sytravon and CBC Compound Libraries: Firefly Luciferase Signal | FMDV antiviral cell assay, firefly luciferase signal | Potency, µM (top dose mostly 57.5 µM), for inactives: top-dose activity change, negative = inhibition, usual class: inhibitors | hit rate 0.23% among 120,000; also: nearly all actives have a fitted effect of over 60% in size
FMDV RLuc – Primary qHTS Assay for Foot and Mouth Disease Virus Antivirals against NCGC Sytravon and CBC Compound Libraries: Renilla Luciferase Signal. Potency, µM (doses to about 57.5 µM), for the others: top-dose activity change, negative = inhibition, usual class: inhibitors. AID 1745857, 2022. hit rate 0.32% among 120,000. FMDV replicon cells, Renilla luciferase signal; also: nearly all actives have a fitted effect of over 55% in size
The depositor's hits bear a star; ? = inconclusive; [ ] = dose if it differs, or a comment. Calls follow the shape of the full dose curve. % is scaled to controls: 0 for no effect and ±100 for the full control effect; potency is read from the fitted curve at half-maximal effect.

SMILES	FMDV FLuc	FMDV RLuc
Cc1cc(C)cc(Nc2cc(C(=O)NCCCN(C)C3CCCCC3)c3ccccc3n2)c1	-15%	-5%
CC(=O)N1c2ccccc2C(=O)C1N1CCN(c2cccc(C(F)(F)F)c2)CC1 (configuration not stated)	-22%	-17%
CCN(Cc1ccc(C)cc1)Cc1cc(=O)oc2ccc(C)cc12	17%	9%
O=C(O)C(c1c[nH]c2ccc(Cl)cc12)N1CCN(Cc2cccc(Cl)c2)CC1 (configuration not stated)	4%	-8%
CC1=C2C(=O)CC(c3cccc(Cl)c3)CC2=Nc2ccccc2N1 (configuration not stated)	?	18µM*
Cn1c(=O)c2c(nc(NCCc3ccc(F)cc3)n2Cc2ccc(F)cc2)n(C)c1=O	-1%	-9%
Cn1c(=O)n(C)c2cc(S(=O)(=O)c3ccc(F)cc3)c(NC(=O)Cc3ccccc3Cl)cc21	-4%	4%
COc1ccc(-n2nnnc2C2CCN(S(=O)(=O)c3ccc(F)cc3Cl)CC2)cc1	-1%	-1%
CCCNc1nc2ccccc2nc1C(=O)Nc1cc(C)ccc1C	-4%	1%
Cc1ccc2nc(C)c(C(=O)N3CCN(Cc4ccccc4C)CC3)cc2c1	16µM*	16µM*
Cc1cccc(NC(=O)CSc2nc3ccc(NC(=O)COc4ccccc4C)cc3s2)c1	?	5µM*
COc1cccc(Nc2nc3ccccc3nc2NS(=O)(=O)c2cccc(Cl)c2)c1	?	32%
O=S(=O)(/C(=C/c1ccc2ccccc2c1)c1nc2ccccc2[nH]1)c1ccccc1	35µM*	16µM*
CC(=O)c1cccc(NC(=O)C(C)N(C)Cc2ccccc2N2CCCCC2)c1 (configuration not stated)	-26%	?
CC(C)(C)c1cc(-c2nc3ccccc3[nH]2)n[nH]1	2.8µM*	8%
O=C(NC12CC3CC(CC(C3)C1)C2)c1ccc(-c2nc3ccccc3s2)s1	20µM*	20%
O=Cc1ccc(OCC2CC2)c2ccccc12	?	5.6µM*
CCn1c(NC(=O)CCc2nc(-c3ccc(OC)c(OC)c3)no2)nc2ccccc21	15%	14%
Cc1ccccc1NC(=O)c1sc2nc3c(cc2c1N)CN(C(C)C)CC3	?	14µM*
O=S(=O)(c1cccc(F)c1)N1CCC(Oc2ccc(-n3cnnn3)cc2)CC1	22µM*	?
CCC(C)c1ccc(NC(=O)COC(=O)CCC2CCCC2)cc1 (configuration not stated)	31%	0%
CN(Cc1ccc2ccccc2c1)C(=O)CCc1ncc(-c2ccccc2F)o1	128%	9%
Cc1ccccc1-n1c(/C=C/c2c(C)n(C)c3ccccc23)nc2ccccc2c1=O	2%	-12%
O=C(Nc1ccccn1)c1ccc(C2SCCCS2)cc1	13µM*	22%
NS(=O)(=O)c1ccc(NC(=O)c2ccc3c(c2)CCN3S(=O)(=O)c2ccccc2)cc1	-9%	65%
SMILES	FMDV FLuc	FMDV RLuc
CCc1nc2ccccc2c(C(=O)OCC(=O)NC(C)C(C)C)c1C (configuration not stated)	-3%	14%
O=C(Nc1ccc(OC(F)(F)F)cc1)c1cc2ccccn2n1	20%	8.9µM*
O=C(c1ccc(-c2ccccc2)cc1)N1CCN(CC2CC=CCC2)CC1 (configuration not stated)	11%	13%
CCCOc1ccc2ccccc2c1CN(C)C(=O)Cc1n[nH]c(=O)c2ccccc12	25µM*	?
O=C(Nc1ccc(-c2noc(-c3ccc(Cl)cc3)n2)cc1)c1ccco1	19%	-10%
O=C(CN1CCN(CCc2ccccc2)CC1)Nc1ccc2c(c1)CCC2	-16%	-16%
COc1cc(/C=C/C(=O)c2ccccc2C)cc(OC)c1OC(F)F	?	28µM*
COc1ccc(N2CCN(C(=O)CCc3c(C)nc4cc(-c5ccc(Cl)cc5)nn4c3C)CC2)cc1	32µM*	-5%
CC(=O)c1c(C)[nH]c(C(=O)OC(C)c2nnc(-c3cccc(C)c3)o2)c1C (configuration not stated)	-27%	0%
Fc1ccc(-c2ccc(CNCC3CCNCC3)o2)cc1	-27%	-28%
CCS(=O)(=O)N1CCc2ccc(NC(=O)Nc3ccc(C)c(C)c3)cc21	?	4.5µM*
CCCNc1ncnc2onc(-c3ccc(C)cc3)c12	8%	15%
CC(C)CNc1nc(-c2ccc(S(=O)(=O)N3CCCC3)cc2)cs1	?	22µM*
C=CCOc1cccc(/C=C(\C#N)c2nc3ccccc3[nH]2)c1	95%	?
CS(=O)(=O)c1ccc2nc(NC(=O)CS(=O)(=O)c3ccc(Cl)cc3)sc2c1	0%	-8%
COc1ccc2cc(CNC3CCCc4ccccc43)ccc2c1 (configuration not stated)	26%	20%
CC(=O)c1cccc(NC(=O)Nc2cccc(Br)c2)c1	11%	2%
COc1ccc(NC(=O)Cn2c(=O)oc3cc(S(=O)(=O)N4CCC(C)CC4)ccc32)c(OC)c1	?	10µM*
COc1cc(-c2nnc(SCC(=O)NC3CCCc4ccccc43)o2)cc(OC)c1OC (configuration not stated)	20%	26%
CCN1C(=O)COc2ccc(-c3nc(NC(=O)c4ccccc4)sc3C)cc21	14µM*	10µM*
COc1ccc(C(=O)NCCc2csc(-c3ccc(Cl)cc3)n2)cc1	-16%	-22%
Cc1cc(Nc2cc(Cl)cc(Cl)c2)nc(-c2ccccc2O)n1	-9%	-10%
O=C(Cc1ccccc1)NC1CCN(c2ccc(S(=O)(=O)C(F)(F)F)cc2)CC1	3.2µM*	3.5µM*
COc1ccc(-n2nnnc2C2CCN(S(=O)(=O)c3cc(OC)ccc3OC)CC2)cc1	?	25µM*
CC(C)(C)c1cc(C(C)(C)C)c2oc(=O)c(-c3nc4ccccc4[nH]3)cc2c1	-18%	-11%
SMILES	FMDV FLuc	FMDV RLuc
O=C(COc1ccc(Cl)cc1)Nc1nc2n(n1)C(c1ccc(Cl)cc1)CC(=O)N2 (configuration not stated)	5%	-5%
CC(=O)Nc1ccc2c(C(C(=O)O)N3CCN(c4cc(C)c5ccccc5n4)CC3)c[nH]c2c1 (configuration not stated)	-5%	-12%
CCOc1ccccc1NC(=O)Cn1nc(N2CCN(c3ccccc3)CC2)ccc1=O	-11%	18%
CCOc1ccc(CN2CCN(c3ncnc4sccc34)CC2)cc1	1.1µM*	0.89µM*
CC(C)(C)c1ccc(NC(=O)c2cccc(CN3CCCC3=O)c2)cc1	?	28µM*
Cn1nc(CC(=O)NCc2ccc(F)cc2)c2ccccc2c1=O	-29%	?
CC(C)(C)c1ccc(C(=O)Nc2c(F)cccc2F)cc1	218%	12%
Cc1ccc(NC(=O)C(Sc2ccccc2)c2ccccc2)c(C)c1 (configuration not stated)	13%	0%
CCCOc1ccc(C(=O)Nc2ccc(-c3cc4ccccc4oc3=O)c(C)c2)cc1	7.9µM*	4.5µM*
COC(=O)c1ncoc1-c1ccccc1C(=O)N1CCN(c2cccc(OC)c2)CC1	6%	5%
O=C(CSc1ncc(-c2ccc(Cl)cc2)o1)Nc1cccc(F)c1	3%	-9%
CCOc1ccc(S(=O)(=O)Nc2nc3ccccc3nc2Nc2ccc(F)cc2)cc1	3%	2%
CC(CCO)Nc1nc2c(c(=O)n(C)c(=O)n2C)n1Cc1ccc(Cl)c(Cl)c1 (configuration not stated)	-5%	5%
Cc1cc2oc(C(=O)NCC(c3ccco3)N3CCCC3)cc(=O)c2cc1Cl (configuration not stated)	-13%	-11%
COC(=O)c1ccc(NC(=O)CCc2c(C)nc3cc(-c4cccc(F)c4)nn3c2C)cc1	?	-7%
O=C(O)c1ccc(C2SCCCS2)cc1	0%	-1%[1.06 µM]
CNC(=O)c1ccc2c(c1)NC(=O)CCS2	9%	-1%[1.06 µM]
